Results as given in the supplement of paper PMC3334620.
The full ranking holds about 33,000 sequences; the median of “E-score (-0.5 to 0.5)” is about -0.053, and the highest 2% start at about 0.37. The sample holds the highest values, similar sequences and a random draw of the others, so the mix is not that of the screen.

Each sequence was assayed against Hap1 (UniProt P0CE41) (assay: PBM E-score (8-mer binding enrichment) (E-score (-0.5 to 0.5)); higher = stronger / more preferred TF binding). Details: protein concentration: 200 nM; construct: GST-DNA-binding domain.
UniProt P0CE41, sequence (P0CE41 whole entry, the tested form may be a part): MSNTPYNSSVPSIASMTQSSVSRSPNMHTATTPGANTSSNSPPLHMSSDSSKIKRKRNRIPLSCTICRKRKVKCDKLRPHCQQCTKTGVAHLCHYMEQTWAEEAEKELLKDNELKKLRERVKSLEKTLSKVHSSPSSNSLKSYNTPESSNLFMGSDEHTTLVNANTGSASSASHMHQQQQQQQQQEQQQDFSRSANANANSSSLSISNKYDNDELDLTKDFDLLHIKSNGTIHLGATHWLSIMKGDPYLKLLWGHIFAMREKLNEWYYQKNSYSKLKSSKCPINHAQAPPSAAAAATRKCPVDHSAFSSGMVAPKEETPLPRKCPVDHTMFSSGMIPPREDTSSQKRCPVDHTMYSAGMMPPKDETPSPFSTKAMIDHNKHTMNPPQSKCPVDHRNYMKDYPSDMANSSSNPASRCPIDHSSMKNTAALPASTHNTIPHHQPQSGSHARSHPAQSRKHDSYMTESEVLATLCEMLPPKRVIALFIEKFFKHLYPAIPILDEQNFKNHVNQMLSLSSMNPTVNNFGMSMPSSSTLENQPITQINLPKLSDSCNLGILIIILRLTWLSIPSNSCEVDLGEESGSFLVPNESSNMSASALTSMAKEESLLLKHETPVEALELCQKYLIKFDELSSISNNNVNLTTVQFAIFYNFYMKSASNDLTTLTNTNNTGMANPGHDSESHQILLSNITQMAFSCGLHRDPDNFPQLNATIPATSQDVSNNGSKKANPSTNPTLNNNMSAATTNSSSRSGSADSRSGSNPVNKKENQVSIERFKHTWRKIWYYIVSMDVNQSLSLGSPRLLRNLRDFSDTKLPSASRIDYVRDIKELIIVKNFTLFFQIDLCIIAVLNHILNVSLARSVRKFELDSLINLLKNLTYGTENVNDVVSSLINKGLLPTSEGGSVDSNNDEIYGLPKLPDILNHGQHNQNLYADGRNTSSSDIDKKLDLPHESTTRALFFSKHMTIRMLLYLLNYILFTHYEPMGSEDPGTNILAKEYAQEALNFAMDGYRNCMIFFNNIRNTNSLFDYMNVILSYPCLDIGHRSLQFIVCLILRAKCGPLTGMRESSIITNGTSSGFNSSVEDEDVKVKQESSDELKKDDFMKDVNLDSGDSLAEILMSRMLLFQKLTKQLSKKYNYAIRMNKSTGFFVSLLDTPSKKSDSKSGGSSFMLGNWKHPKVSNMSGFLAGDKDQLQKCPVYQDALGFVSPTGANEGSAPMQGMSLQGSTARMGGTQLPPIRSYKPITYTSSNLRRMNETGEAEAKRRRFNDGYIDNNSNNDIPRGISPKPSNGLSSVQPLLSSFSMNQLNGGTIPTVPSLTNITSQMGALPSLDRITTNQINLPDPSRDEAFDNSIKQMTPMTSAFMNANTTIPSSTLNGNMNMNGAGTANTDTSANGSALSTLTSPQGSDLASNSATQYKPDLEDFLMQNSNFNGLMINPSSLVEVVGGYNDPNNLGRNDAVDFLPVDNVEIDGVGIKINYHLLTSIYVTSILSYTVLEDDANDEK
Method: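 Universal 'all 10-mer' protein binding microarrays (Agilent AMADID 015681) probed with GST-tagged S. cerevisiae TFs (full-length or DBD) made by in vitro transcription/translation (PURExpress), about 100-200 nM. Bound TF was detected with fluorescent anti-GST. Each ungapped 8-mer (which stands for itself and its reverse complement) is scored by the PBM enrichment score (E-score), a modified Wilcoxon-Mann-Whitney statistic from -0.5 to +0.5, computed with the Universal PBM Analysis Suite. Scale: above 0.35 generally sequence-specific binding.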

Sequence | PBM E-score
CTCCGGCA | 0.371
AACTTTCA | -0.106
AGGGCTTA | -0.203
AAGCGTAC | -0.292
GTTCCCTA | -0.0618
CTACTAGC | 0.0698
GGTGATAC | 0.14
ATCAAGCG | 0.0373
CTATCGTA | -0.17
CCCGGCCA | 0.291
ATGGGTGA | -0.0877
CTAACTCC | 0.403
CCATTCAA | -0.16
GCGATAGC | 0.00865
GGTCCCGA | 0.231
CCTATGCG | 0.00275
GACCCCGC | 0.134
AATCCATG | -0.036
GGCCGACA | 0.383
CTGATTTC | -0.0451
CCACTCCC | 0.119
ACTCATCG | -0.0326

Sequence | PBM E-score
CGCCGGTC | 0.295
CCCCGAAA | 0.348
ATCCGGCA | 0.329
ACCGATGA | 0.223
CGGGAATA | 0.458
AAAGCGGG | -0.0186
AGCCGGGG | 0.268
ACGATACC | 0.179
TCTGCGAA | -0.214
AAGTCTGA | -0.412
CCGGTGTC | 0.301
CGGTCCTA | 0.33
ACTTCCGG | 0.382
GTGTCCGA | 0.339
GCGGCAAA | 0.202
AAGACCGA | 0.413
AGTCTTCC | -0.0885
TACCGACA | 0.209
GTCACCGA | 0.142
GGCATCGA | -0.206
ACCGGCGA | 0.39
GGGGCATA | 0.0612

Sequence | PBM E-score
GGTTCGGA | 0.373
ATCTGCGC | 0.00257
GTCCGATA | 0.463
CTTCGGAA | 0.403
GCCCCGGC | 0.25
GGGGGATA | 0.134
CTCCGACA | 0.291
GACGGACA | 0.325
CAGAGATA | -0.182
GAGGAGAC | -0.0943
TACCCCGA | 0.398
ATATTTCG | 0.235
TTCGTAAA | -0.199
ACGCCCGA | 0.371
ATAACGGA | 0.414
CGCCGATA | 0.426
GTCACCCA | -0.158
CGTTCCGA | 0.123
AAGCCTAA | -0.0872
CGCAGGGC | -0.0256
ACGGGCGA | 0.333
ATTTTTGA | -0.132

Sequence | PBM E-score
CCCGGAGG | 0.285
GCTCCGCA | 0.164
ACCGGAGT | 0.4
AGGAATGC | -0.253
CACAATGC | -0.0342
ATCCTCGA | -0.107
CAACACCG | 0.13
AAGACCGT | 0.0453
ACTACGGA | 0.238
CGGTTTAA | 0.168
AATTCGGC | 0.131
CTAACGTC | 0.00466
CGATTTTC | 0.147
GGGGTTTA | 0.266
CCGTTGCC | 0.299
TCCCGGCA | 0.277
ACAATAGG | -0.0571
ACTCCGCA | 0.156
AGCTCCGA | 0.411
AAGTTAGG | -0.0844
GCAGGCTA | -0.169
ACTGCCGA | 0.261

Sequence | PBM E-score
CCGGCAAG | 0.269
AACGCCGA | 0.447
GACCGGAA | 0.361
CGGAATTC | 0.319
AAAGTCCG | 0.446
AGTTTGAG | -0.0293
AAGGCCGT | 0.212
TGCTCAAA | -0.145
AACCCTCA | -0.135
ACTCCGGA | 0.461
CTCCAATC | -0.121
ATGGGTCA | -0.27
ATGACGAG | -0.168
GAGGCACA | -0.112
CGATATCC | 0.375
ACCGATAG | 0.373
TGAGTTAA | -0.188
CCGATCCG | 0.438
AAAGCCCC | 0.106
ATATCGGA | 0.439
ACGCAACT | 0.064
